From PubChem
Most compounds without a hit are left out; they make up all but 1.5% or so of the library.
Mtb MbtI inh = MbtI salicylate synthase inhibitors, primary screen, biochemical, fluorescence intensity. purified MbtI enzyme, fluorescence intensity read-out. 100,000 compounds, 0.89% hits. inhibition, % (no concentration beside the values); in the data active = inhibition mostly above about 56%, no sharp cut-off; inactive = mostly below about 77%
MenB inh = M. tuberculosis MenB inhibitors, primary screen, biochemical, absorbance. 100,000 compounds, 0.43% hits. MenB enzyme assay, absorbance read-out. AID 540299, 2011. 1,4-dihydroxy-2-naphthoyl-CoA synthase (Mycobacterium tuberculosis (strain ATCC 25618 / …. inhibition, % (no concentration beside the values); in the data active = inhibition above about 21%, passing the limit was not always enough
Target sequence (P9WNP5 whole entry, looked up): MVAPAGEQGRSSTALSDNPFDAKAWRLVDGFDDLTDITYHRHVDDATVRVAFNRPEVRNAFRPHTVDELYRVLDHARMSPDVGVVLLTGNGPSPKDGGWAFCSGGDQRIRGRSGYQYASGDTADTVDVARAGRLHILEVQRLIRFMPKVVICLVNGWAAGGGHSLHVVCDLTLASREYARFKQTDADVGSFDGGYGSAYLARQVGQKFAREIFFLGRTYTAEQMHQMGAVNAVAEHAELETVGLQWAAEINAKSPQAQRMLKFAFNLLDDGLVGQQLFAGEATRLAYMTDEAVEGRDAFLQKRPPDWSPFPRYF
PV pol inh = poliovirus RdRp elongation inhibitors, primary screen, biochemical, fluorescence polarization, total intensity | Genome polyprotein (Poliovirus type 1 (strain Mahoney)), P03300 | poliovirus polymerase elongation; stronger effect = lower value | % elongation, % (compound at 16.7 µg/mL) | 150,000 compounds, 0.66% hits; in the data active = % elongation below about 90%
Hits are given with their value.

For O=C1C=C(Nc2ccc(F)c(C(F)(F)F)c2)c2ccccc2C1=O the results were MenB inh inactive and PV pol inh 62.
CNC(=S)NC1CCS(=O)(=O)C1 (stereo unspecified) was read as Mtb MbtI inh inactive, MenB inh inactive and PV pol inh inactive.
`COc1ccc(-c2noc(CN)n2)cc1OC` gave Mtb MbtI inh inactive, MenB inh inactive and PV pol inh inactive.
Screening NC(=O)CN1C(=O)C(O)(CC(=O)/C=C\c2ccccc2)c2ccccc21 (stereo unspecified) returned Mtb MbtI inh inactive, MenB inh 43 and PV pol inh inactive.
For c1ccc(CNC2=NCCC2)nc1 the results were Mtb MbtI inh inactive, MenB inh inactive and PV pol inh inactive.
Screening Cc1ccc(C(=O)CC2OC(=O)c3ccccc32)o1 (stereo unspecified) returned Mtb MbtI inh inactive and MenB inh inactive.
COC(=O)Cn1c(C(=O)OC)cc2c1ccn2-c1ccc(F)cc1 was read as Mtb MbtI inh inactive, MenB inh inactive and PV pol inh inactive.
O=C(CC(C(=O)O)N(Cc1ccccc1)Cc1ccccc1)c1ccc(Cl)cc1 (stereo unspecified) was read as MenB inh 86 and PV pol inh inactive.
`Clc1nsc2ccccc12` gave Mtb MbtI inh inactive and MenB inh inactive.
For Nn1c(Cc2cccc3ccccc23)n[nH]c1=S the results were MenB inh inactive and PV pol inh inactive.
For CCNC(=O)CSc1ccc2ccccc2c1 the results were Mtb MbtI inh inactive, MenB inh inactive and PV pol inh inactive.
For CCCCN(C)C(=O)c1cc(-c2ccccc2)n[nH]1 the results were Mtb MbtI inh inactive, MenB inh inactive and PV pol inh inactive.
O=C1CCCC(O)=C1N=Nc1ccccc1C(=O)O was read as Mtb MbtI inh inactive, MenB inh inactive and PV pol inh inactive.
Screening CC1CCN(C(=S)SCC(=O)O)CC1 returned Mtb MbtI inh inactive, MenB inh inactive and PV pol inh inactive.
Screening O=C1C=CC(=O)C(Nc2ccccc2)=C1 returned Mtb MbtI inh 98.7 and PV pol inh inactive.
CC(C)Cn1cc(NC(=O)N2CCCCC2c2cccnc2)c2ccccc2c1=O (stereo unspecified) was read as Mtb MbtI inh inactive, MenB inh inactive and PV pol inh inactive.
O=C(O)c1ccccc1-c1c2cc(Br)c(=O)cc-2oc2[c]([Hg])c(O)c(Br)cc12 was read as Mtb MbtI inh 104, MenB inh inactive and PV pol inh inactive.
For COc1ccc(C(=O)N/N=c2/c(=O)c(=O)c3ccccc23)cc1 the results were Mtb MbtI inh inactive, MenB inh inactive and PV pol inh 52.
For COc1ccc(-n2ncc3c2ncn2nc(COc4ccccc4C)nc32)cc1 the results were Mtb MbtI inh inactive, MenB inh inactive and PV pol inh inactive.
For Cn1c(=O)[nH]c2nncnc2c1=O the results were Mtb MbtI inh inactive, MenB inh inactive and PV pol inh 43.
For CN(C)S(=O)(=O)c1ccc(C(=O)C2=C3SC=C(c4ccc(F)cc4)N3CC2)cc1 the results were Mtb MbtI inh inactive, MenB inh inactive and PV pol inh inactive.
For CC12COC3(C(=O)Nc4ccccc4)CC1CCC32C (stereo unspecified) the results were Mtb MbtI inh inactive, MenB inh 58 and PV pol inh inactive.
COc1ccc(CN(C)C(=O)c2cccc(F)c2)c(OC)c1OC was read as Mtb MbtI inh inactive, MenB inh inactive and PV pol inh inactive.
Screening Cc1cccc(O)c1O returned Mtb MbtI inh 86, MenB inh inactive and PV pol inh inactive.
CCc1nn(CC(=O)NCCCN2CCC(Cc3ccccc3)CC2)c(=O)c2cc3sccc3n12 was read as Mtb MbtI inh inactive, MenB inh inactive and PV pol inh inactive.
O/N=c1/sc2ccccc2n1CCS was read as Mtb MbtI inh 69, MenB inh inactive and PV pol inh inactive.
CC1(C)CC(=O)c2c(nn(-c3ccccc3)c2N)C1 was read as Mtb MbtI inh inactive, MenB inh inactive and PV pol inh inactive.
Cc1occc1C(=O)NCc1ccccc1 was read as Mtb MbtI inh inactive, MenB inh 56 and PV pol inh inactive.
Screening CC(=O)NC(c1ccccc1)n1nnc2ccccc21 (stereo unspecified) returned Mtb MbtI inh inactive, MenB inh inactive and PV pol inh inactive.
For O=C(/C=C/c1ccccc1)Nc1ccc2c(c1)OCO2 the results were Mtb MbtI inh inactive, MenB inh inactive and PV pol inh inactive.
CCN(c1ccccc1)C1(O)C(=O)c2ccccc2C1=O was read as Mtb MbtI inh inactive, MenB inh inactive and PV pol inh inactive.
Screening N#C/C(=C\c1cc(C(F)(F)F)cc(C(F)(F)F)c1)S(=O)(=O)c1ccccc1 returned Mtb MbtI inh inactive, MenB inh inactive and PV pol inh inactive.
